Test results as given in PubChem BioAssay AID1159580 (chemical genetic matrix, 2015).
The whole screen tested about 5,500 compounds, of which about 2,000 (36%) were called active. About 18% were inconclusive and are not listed. Cut-off read from the data, not from the text of the source: active = normalized growth mostly below about 0.91 (no sharp cut-off); inconclusive = no clear call, values can overlap the other calls; inactive = mostly above about 0.92. Some of the results follow.

Assay: chemical genetic growth profiling, strain panel (AID 1159580);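 note: tested at 20 µM; growth read once vehicle control cultures reached saturation at 30 °C; 1 = growth at the plate median or of vehicle wells; lower values mean less growth of the strain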
Conditions: growth OD

Measured: normalized growth

CC(=O)CSc1nsc(SCC(C)=O)c1C#N
inactive: S. cerevisiae deletion strains, locus YAL013W, strain DEP1, hits give low values 1.01 | S. cerevisiae deletion strains, locus YBR229C, strain ROT2, hits give low values 1 | S. cerevisiae deletion strains, locus YCL061C, strain MRC1, hits give low values 1.01 | S. cerevisiae deletion strains, locus YDL101C, strain DUN1, hits give low values 0.974 | S. cerevisiae deletion strains, locus YDL134C, strain PPH21, hits give low values 1.01 | S. cerevisiae deletion strains, locus YDR150W, strain NUM1, hits give low values 0.99 | S. cerevisiae deletion strains, locus YEL061C, strain CIN8, hits give low values 1.02 | S. cerevisiae deletion strains, locus YGR078C, strain PAC10, hits give low values 0.997 | S. cerevisiae deletion strains, locus YHR030C, strain SLT2, hits give low values 0.992 | S. cerevisiae deletion strains, locus YHR087W, strain rtc3, hits give low values 0.971 | S. cerevisiae deletion strains, locus YJR043C, strain POL32, hits give low values 1 | S. cerevisiae deletion strains, locus YJR075W, strain HOC1, hits give low values 0.995 | S. cerevisiae deletion strains, locus YKL190W, strain CNB1, hits give low values 1.01 | S. cerevisiae deletion strains, locus YLR039C, strain RIC1, hits give low values 1.01 | S. cerevisiae deletion strains, locus YLR058C, strain SHM2 (second series), hits give low values 0.992 | S. cerevisiae deletion strains, locus YLR085C, strain ARP6, hits give low values 1 | S. cerevisiae deletion strains, locus YLR262C, strain YPT6, hits give low values 0.962 | S. cerevisiae deletion strains, locus YML094W, strain GIM5, hits give low values 1.01 | S. cerevisiae deletion strains, locus YMR219W, strain ESC1, hits give low values 0.989 | S. cerevisiae deletion strains, locus YMR263W, strain SAP30, hits give low values 0.996 | S. cerevisiae deletion strains, locus YNL128W, strain TEP1, hits give low values 1.01 | S. cerevisiae deletion strains, locus YNL153C, strain GIM3, hits give low values 0.979 | S. cerevisiae deletion strains, locus YNL298W, strain CLA4 (second series), hits give low values 0.988 | S. cerevisiae deletion strains, locus YNL322C, strain KRE1, hits give low values 1.01 | S. cerevisiae deletion strains, locus YNR030W, strain Alg12, hits give low values 0.986 | S. cerevisiae deletion strains, locus YOL006C, strain TOP1, hits give low values 0.87 | S. cerevisiae deletion strains, locus YPL055C, strain LGE1, hits give low values 0.903 | S. cerevisiae deletion strains, locus YPL241C, strain CIN2, hits give low values 0.992 | S. cerevisiae deletion strains, locus YPR135W, strain CTF4, hits give low values 0.918 | S. cerevisiae strains, strain wild type, hits give low values 1
